Bioassay records (PubChem)
Rows were chosen to be rich in hits. Some 19% of all compounds tested hit in one or more screens of this group.
TDP1 cell noCPT – qHTS for Inhibitors of human tyrosyl-DNA phosphodiesterase 1 (TDP1): qHTS in cells in absence of CPT; Potency, µM (top dose mostly 46.2 µM), for the others: at the highest dose activity change, negative = growth inhibition, most hits filed as inhibitors; DT40 Tdp1-/- hTDP1 cells, no CPT, ATP luminescence, 48 h; 420,000 tested, 15% active; also: potency is read from the fitted curve at half-maximal effect; % is scaled to controls: 0 for no effect and ±100 for the full control effect; nearly all actives have a fitted effect of over 55% in size
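Seeded 400 DT40-hTDP1 cells/well (vehicle DMSO, no 20 nM CPT); pinned compounds; ≥48 hr at 37 °C; CellTiter-Glo luminescence as viability measure.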
IL1B secr inh – inhibitors of inflammasome signaling (IL-1 beta secretion). activity change, % at 57.5 µM. THP-1 LPS/ATP IL-1B secretion, AlphaLISA, 16 h; hits give low values. 360,000 tested, 4.7% active. AID 743279; in the data active = activity change below about -50%; inconclusive = mostly about -30% to -49%; also: % is scaled to controls: 0 for no effect and ±100 for the full control effect
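THP-1 cells pretreated 1 hr with compounds (up to 57.5 uM final), then stimulated with LPS (250 ng/mL final) plus ATP (1.25 mM final); secreted IL-1B measured by AlphaLISA after 16 hr, decreased signal indicating inhibition.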
S-ASM inh – inhibitors of human secretory acid sphingomyelinase; Potency, µM (highest dose often 57.5 µM), for the others: top-dose activity change, negative = inhibition, most hits filed as inhibitors; 340,000 tested, 0.006% active; placental ASM, HMU-PC fluorogenic substrate, 60 min; P17405; also: potency is read from the fitted curve at half-maximal effect
Target sequence (P17405 47-631 limits assumed): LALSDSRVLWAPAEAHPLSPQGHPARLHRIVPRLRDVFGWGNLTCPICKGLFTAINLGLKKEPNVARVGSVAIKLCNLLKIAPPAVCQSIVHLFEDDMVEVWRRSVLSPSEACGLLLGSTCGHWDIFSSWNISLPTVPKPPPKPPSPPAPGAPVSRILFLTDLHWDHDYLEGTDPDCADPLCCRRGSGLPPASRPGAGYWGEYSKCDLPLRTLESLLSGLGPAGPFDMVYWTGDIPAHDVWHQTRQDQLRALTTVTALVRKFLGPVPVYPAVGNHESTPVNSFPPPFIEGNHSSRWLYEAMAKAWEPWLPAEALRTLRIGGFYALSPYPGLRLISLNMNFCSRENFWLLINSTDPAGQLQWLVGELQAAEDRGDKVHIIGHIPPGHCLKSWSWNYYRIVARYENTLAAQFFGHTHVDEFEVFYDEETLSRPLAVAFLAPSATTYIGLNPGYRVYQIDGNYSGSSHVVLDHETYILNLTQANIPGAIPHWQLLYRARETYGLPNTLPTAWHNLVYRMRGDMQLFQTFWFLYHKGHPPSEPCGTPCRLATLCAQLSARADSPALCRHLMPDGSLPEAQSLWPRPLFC
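HMU-PC0 cleavage (9 uM final) by human placental ASM, 60 min at 37 °C following 10 min compound exposure at RT; stopped at pH 10, fluorescence Ex 386/Em 447 nm.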
TDP1 cell CPT – growth inhibition of DT40 Tdp1-/-;hTDP1 cells with camptothecin (screen for TDP1 inhibitors). 420,000 tested, 12% active. chicken DT40 Tdp1-/-;hTDP1 cells + 20 nM CPT, ATP luminescence, 48 h. Potency, µM (series often up to 46.2 µM), inactives show at the highest dose activity change, negative = growth inhibition, usual class: inhibitors; also: potency is read from the fitted curve at half-maximal effect; % is scaled to controls: 0 for no effect and ±100 for the full control effect; nearly all actives have a fitted effect of over 55% in size
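Cell growth measured by CellTiter-Glo luminescence after a minimum 48 h, 37 C compound exposure with 20 nM CPT in Tdp1-knockout DT40 cells stably expressing hTDP1, seeded 400/well; qHTS titration format.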
HepG2 tox – HepG2 cytotoxicity, counter-screen for TGF-b inhibitors; HepG2 CAGA-GFP viability, ATP luminescence, 18 h; Potency, µM (doses to about 46.1 µM), for inactives: at the top dose activity change, negative = cytotoxicity, usual class: cytotoxic; 410,000 tested, 0.76% active; also: potency is read from the fitted curve at half-maximal effect
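CellTiter-Glo luminescence gave cytotoxicity after 18 hours at 37 degrees C. The cells were HepG2 CAGA-GFP in 1% FBS DMEM, stimulated with 500 pg/mL TGF-beta after compound addition. %Activity was normalised to no-cell wells (complete cell-killing) and DMSO (no toxicity), and curves were fitted and classified.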
TGFb inhibitor – inhibitors of TGF-b signaling | HepG2 CAGA-GFP TGF-b/SMAD3 reporter, GFP fluorescence, 18 h; TGF-beta stimulated, 500 pg/mL final | AID 588855 | 410,000 tested, 1.2% active | Potency, µM (doses to about 46.1 µM), without a hit: at the highest dose activity, negative = inhibition, most hits filed as inhibitors; also: potency is read from the fitted curve at half-maximal effect; % is scaled to controls: 0 for no effect and ±100 for the full control effect; nearly all actives have a fitted effect of over 65% in size
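Inhibition of TGF-beta-driven CAGA-GFP reporter expression in HEPG2 cells is measured by cellular GFP fluorescence after 18 h stimulation with 500 pg/mL recombinant TGF-beta in 1% FBS medium at 37 degrees C.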
* marks the source's active call; other numbers are inactive results; i = inactive; ? = inconclusive; nt = no result shown; [ ] = dose if it differs, or a comment. Unless noted, calls follow the shape of the dose curve; as a rule, active = well fitted curve in the direction sought with a large enough effect; inconclusive = small, poorly fitted or top-dose-only effect, or another doubt; inactive = no such curve, though single readings can be large; an effect the other way counts as inactive or inconclusive.

SMILES | TDP1 cell noCPT | IL1B secr inh | S-ASM inh | TDP1 cell CPT | HepG2 tox | TGFb inhibitor
CCCCC[C@@H](C)N1C[C@H](COCc2ccccc2)Oc2cc(N3CCC[C@H]3COC)ccc2S1(=O)=O | 6.5µM* | 2 | nt | 5.8µM* | nt | nt
O=C1/C(=C\c2ccccc2)SC(=S)N1CCC(=O)N1CCCCC1CCO (configuration not stated) | ? | ? | 16% | ? | -8% | -14%
Cc1cc(SCC(=O)N2CCCC2=O)nc2ccccc12 | -6% | 21 | 4% | 11% | 3% | -5%
CC1=Nc2cc(C(=O)NC(C)C)ccc2Sc2ccc(C)cc21 | 4.1µM* | nt | nt | 4.6µM* | 3% | ?
C=CC(C)(C)c1[nH]c2ccccc2c1C1=C(O)C(=O)C(c2c[nH]c3c(CC=C(C)C)cccc23)=C(O)C1=O | 13µM* | nt | nt | 13µM* | nt | nt
Cc1ccc(-c2nc3ccc(Br)cn3c2Cc2ccsc2)cc1 | 23µM* | 0 | nt | 15µM* | -3% | -20%
CCOc1ccccc1C(=O)NCC(=O)Nc1ccc2c(c1)OCO2 | -7% | 15 | 7% | -20% | -4% | -11%
Cn1c(CN2CCCC2)nc2cc(NS(=O)(=O)c3ccc(Cl)cc3)ccc21 | -27% | -8 | -2% | -6% | -24% | -5%
Cc1[nH]n(-c2ccc([N+](=O)[O-])cc2)c(=O)c1C=NCCN1CCN(C(=O)C(C)C)CC1 | 16µM* | 12 | -5% | 12µM* | -84% | -12%
Cc1ccccc1-c1nc(CS(=O)(=O)CC(=O)NCCCN2CC(C)CC(C)C2)c(C)o1 (configuration not stated) | ? | ? | -5% | ? | -31% | -7%
Cc1nc(-c2ccc(S(=O)(=O)Nc3cccc(Cl)c3)cc2)co1 | 6% | 0 | -2% | -28% | -11% | -15%
CCOC(=O)C(C)N1C(=O)S/C(=C/c2cc(C)n(-c3ccccn3)c2C)C1=O (configuration not stated) | 16µM* | -28 | 40% | ? | -16% | 1%
COc1ccc2cc3cc(C(=O)N4CCN(c5cccc(Cl)c5)CC4)sc3nc2c1 | -12% | nt | nt | -2% | 3% | 1%
CCC(C)NC(=O)c1ccccc1NC(=O)C1COc2ccccc2O1 (configuration not stated) | ? | 8 | -3% | -25% | -8% | 12%
Cc1ccc(CNc2oc(-c3ccc(COc4ccc(C)cc4)o3)nc2C#N)cc1 | ? | nt | nt | ? | -5% | ?
CCc1ccc(NC(=O)C(CC)n2c(=O)c(-c3ccccc3NC(C)=O)nc3ccccc32)cc1 (configuration not stated) | 23µM* | nt | nt | 23µM* | -35% | ?
Fc1ccc(-c2nc3ccc(Br)cn3c2Cc2ccsc2)cc1 | ? | 65 | nt | ? | -31% | ?
CSc1nnc(-c2ccccc2)c(-c2ccccc2)n1 | -10% | 20 | -4% | -20% | 3% | 5%
CCCCNC(=O)c1sc2ncnc(NCC3CCCO3)c2c1C (configuration not stated) | -14% | nt | nt | 20%[9.04 µM] | nt | nt
COc1ccc(Nc2c(-c3ccc(OC)cc3)nc3cnccn23)cc1 | ? | 95 | -8% | ? | -6% | ?
CCOC(=O)N(C(=O)c1ccccc1)c1ccccc1 | ? | nt | nt | ? | -20% | ?
CC(=O)c1ccccc1NC(=O)c1ccc(OCc2c(C)noc2C)cc1 | 18µM* | -66* | -3% | ? | -115% | -11%
COc1ccc(NC(=O)c2oc3ccccc3c2NC(=O)c2cc3ccccc3o2)cc1 | 4.1µM* | nt | nt | ? | -12% | ?
CCOc1ccc(-c2n[nH]c(=S)n2Cc2ccccc2)cc1 | 21µM* | -13 | -15% | ? | -16% | ?
OC(CNCCc1ccc(Cl)cc1)COc1ccc2ccccc2c1 (configuration not stated) | ? | -106* | -6% | ? | -102% | ?
SMILES | TDP1 cell noCPT | IL1B secr inh | S-ASM inh | TDP1 cell CPT | HepG2 tox | TGFb inhibitor
O=C(C[C@H]1C[C@@H]2c3cc(NC(=O)Nc4ccccc4F)ccc3O[C@@H]2[C@H](CO)O1)NCc1ccccn1 | 16µM* | -1 | nt | ? | -9% | -1%
CC(=O)Nc1nonc1-c1nnc(SCc2ccc(Cl)cc2)n1C | ? | nt | nt | ? | -3% | 1%
Cc1cnc(CNC(=O)c2ccc3oc(Cc4ccccc4)nc3c2)[nH]1 | 5% | -21 | 1% | 2% | 1% | 9%
CC1Cc2ccccc2N1C(=O)CSc1nncs1 (configuration not stated) | -8% | -5 | -2% | -13% | -3% | -11%
COC(=O)c1ccc(CN(c2ccc(C)cc2)S(=O)(=O)c2ccc3c(c2)OCCO3)o1 | 16µM* | 38 | 0% | 12µM* | 11% | 19%
COC(=O)c1ccc(C2=NOC(C)(c3nnc(-c4cccc(Cl)c4)o3)C2)cc1 (configuration not stated) | ? | 21 | -10% | ? | -1% | -12%
COc1ccc(Br)cc1CN(C)C(=O)CNC(=O)c1ccc2ccccc2c1 | ? | -75* | -1% | -23% | -2% | -2%
COc1ccc(-n2nc(C(=O)NCC(=O)N3CCCC(C)C3)c3ccccc3c2=O)cc1 (configuration not stated) | 21µM* | -10 | -3% | -14% | -13% | 7%
O=C(C1CCC1)N1CCc2cc(S(=O)(=O)NC3CCCC3)ccc21 | ? | 35 | 0% | ? | 0% | 16%
COc1ccc(-c2cc(C(F)F)n3ncc(C(=O)NCCCN4CCCC4=O)c3n2)cc1 | 16µM* | -25 | i | ? | -18% | -25%
COc1ccc(C(=O)c2sc(Nc3ccc(NC(C)=O)cc3)nc2C)cc1 | 16µM* | 44 | 9% | 29µM* | -23% | -25%
O=C1N[C@H](Cc2ccccc2)COC(=O)[C@@H](Cc2ccc(F)cc2)CC/C=C/C[C@H]1CC(=O)N(CCO)Cc1ccccc1 | ? | ? | -11% | 18µM* | -6% | ?
CC1(c2ccccc2)NC(=O)N(CC(=O)NNC(=O)c2ccccc2)C1=O (configuration not stated) | 9% | 6 | -2% | 11% | 3% | -3%
COc1ccc(N2CCN(CCCNC(=O)C(=O)c3c(C)[nH]c4ccccc34)CC2)cc1 | ? | -13 | 0% | 1% | -26% | -21%
O=C(CN1C(=O)NC(c2ccccc2)(c2ccccc2)C1=O)NC1CCCC1 | 7% | -23 | -1% | 5% | -40% | -1%
CCc1ccc(CN(Cc2cccnc2)C(=O)/C=C/c2ccc(OC)cc2)cc1 | 15µM* | 0 | -1% | -55% | -25% | ?
